Reference: PubChem BioAssay
Calls of active or inactive are those of the source.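 How the source made its calls: active means compounds killing one labelled cell type while sparing the other, by normalised counts and ratio limits, not self-fluorescent; inactive means the rest.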

Test: differential killing of epithelial or mesenchymal cells, primary screen, imaging, PC-3E GFP, TEM4-18 mCherry, co-culture (AID 1345086);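 further: cells exposed to compound for 72 h before imaging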;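 on red/green cell ratio (normalised): normalised mesenchymal count divided by normalised epithelial count so high means epithelial killing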
Conditions: imaging cell counts, at 1 µM; for red/green cell ratio (normalised): actives lie on both sides, counts scaled to control wells, 1 = unselective
[1] = measured here: epithelial PC-3E GFP cell survival
[2] = measured here: mesenchymal TEM4-18 mCherry cell survival

Compound	red/green cell ratio (normalised)	normalised cell number [1]	normalised cell number [2]
COC(=O)NC1[C@@H](O)C(O)C(CO)O[C@H]1Sc1ccccc1 (some centres undefined)	0.91 (inactive)	1.06	0.96
NCc1ccccc1CC(=O)NC1C(=O)N2C(C(=O)O)=C(CSc3nnnn3CC(=O)O)CSC12 (centres undefined)	0.82 (inactive)	1.19	0.98
C[C@@]1(N)CCCCCN(c2c(F)cc3c(=O)c(C(=O)O)cn(C4CC4)c3c2Cl)C1	1.03 (inactive)	0.97	1
CC(C)CCCC(C)[C@H]1CCC2C3C=CC4=CC(=O)CC[C@]4(C)C3CC[C@@]21C (some centres undefined)	0.99 (inactive)	0.94	0.93
CC(=O)O[C@H]1CC[C@@]2(C)C(=CCC3C2CC[C@@]2(C)C3CC[C@@H]2C(C)CCCC(C)C)C1 (some centres undefined)	1.16 (inactive)	0.99	1.15
CC[C@@H]1OC(=O)c2c(OC)cc(=O)oc21	1.1 (inactive)	1.01	1.11
C[C@]12CCc3occc3C1CC[C@@]13C[C@@H](CCC12)[C@@](O)(CO)C3 (some centres undefined)	1.12 (inactive)	0.94	1.06
[N-]=[N+]=N[C@H]1[C@H](Sc2ccccc2)OC(CO)C(O)[C@@H]1O (some centres undefined)	0.98 (inactive)	1.08	1.06
NCC1O[C@@H](OC2C(N)C[C@@H](N)C(OC3OC(CO)[C@@H](O)C(N)[C@H]3O)[C@H]2O)C(O)[C@@H](O)C1O (some centres undefined)	1.1 (inactive)	1.02	1.13
O=c1c(O)c(-c2ccc(O)c(O)c2)oc2c(O[C@@H]3O[C@H](CO)[C@H](O)[C@@H](O)[C@H]3O)c(O)cc(O)c12	0.95 (inactive)	1.06	1.01
CC(C)[C@H]1COC(=O)N1C(=O)CC(C)N1C(=S)OC[C@H]1c1ccccc1 (some centres undefined)	1.05 (inactive)	1.07	1.12
O=C(Cc1ccccc1)NCC1O[C@@H](OC2C(NC(=O)Cc3ccccc3)C[C@@H](NC(=O)Cc3ccccc3)[C@H](OC3OC(COS(=O)(=O)O)[C@@H](OS(=O)(=O)O)[C@H](NC(=O)Cc4ccccc4)[C@H]3OS(=O)(=O)O)[C@H]2OS(=O)(=O)O)[C@H](OS(=O)(=O)O)[C@@H](OS(=O)(=O)O)C1OS(=O)(=O)O (some centres undefined)	1.14 (inactive)	0.9	1.03
O=c1c(O)cccc2cc(O)c(O)c(O)c12	0.92 (inactive)	1.11	1.02
COC(=O)C1O[C@H](OCc2ccc(OC)cc2)[C@@H](OC(=O)c2ccccc2)[C@@H](OC(=O)c2ccccc2)C1O (some centres undefined)	0.84 (inactive)	1.32	1.11
Nc1ccc2ccccc2c1S(=O)(=O)O	0.94 (inactive)	1.03	0.97
c1ccc(SCC2CCCNC2)cc1 (centres undefined)	0.86 (inactive)	1.24	1.06
CC(CC(=O)N1CCOC1=O)N1C(=S)OC[C@@H]1Cc1ccccc1 (some centres undefined)	1.09 (inactive)	0.88	0.95
C[C@@H]1OC(O[C@H]2[C@H](O)[C@@H](O)[C@H](OC[C@H]3O[C@@H](OC(=O)[C@]45CCC(C)(C)CC4C4=CCC6[C@@]7(C)CC[C@H](OC8OC[C@H](O)[C@H](O)[C@H]8OC8O[C@@H](C)[C@H](O)[C@@H](O)[C@H]8O)[C@@](C)(CO)C7CC[C@@]6(C)[C@]4(C)CC5)[C@H](O)[C@@H](O)[C@@H]3O)O[C@@H]2CO)[C@H](O)[C@H](O)[C@H]1O (some centres undefined)	0.98 (inactive)	0.96	0.93
Nc1ccc(Oc2ccccc2)cc1	0.95 (inactive)	0.99	0.94
C=C1OC(=O)C23C1OC(CC(O)C2O)C3C (centres undefined)	0.9 (inactive)	1.26	1.14
CCC(=O)O[C@]1(C(=O)SCF)[C@H](C)CC2C3CC(F)C4=CC(=O)C=C[C@]4(C)C3(F)[C@@H](O)C[C@@]21C (some centres undefined)	1.04 (inactive)	0.87	0.9
O=c1c(O)c(-c2ccccc2)oc2ccc3occc3c12	0.81 (inactive)	1.22	0.99
COC1=CC(=O)C[C@@H](C)[C@]12Cc1c(Cl)c(OC)cc(OC)c1C2=O	0.76 (inactive)	1.33	1.01
COc1cc2c(c3oc4ccccc4c(=O)c13)[C@@H]1C=CO[C@@H]1O2	0.91 (inactive)	0.44	0.4
O=C1NCC[C@H]1Oc1ccc(Oc2cnc3ccc(Cl)cc3n2)cc1	0.76 (inactive)	1.18	0.9
CC(=O)O[C@@H]1CC2C(C)(C)C(=O)CC[C@]2(C)C2CC[C@@]3(C)[C@H](c4ccoc4)OC(=O)C4OC43[C@@]21C (some centres undefined)	1.03 (inactive)	0.94	0.97
CC(C)(O)CC[C@@H](O)[C@](C)(O)C1CC[C@@]2(O)C3=CC(=O)C4C[C@@H](O)[C@@H](O)C[C@]4(C)C3CC[C@]12C (some centres undefined)	0.93 (inactive)	0.94	0.88
CCN1CCN(c2c(F)cc3c(=O)c(C(=O)O)cn4c3c2OC[C@@H]4C)CC1	0.75 (inactive)	1.34	1
